Paper PMC7826789 (International Journal of Molecular Sciences, 2021)

How the values were obtained:
Settings in all cases: Compound Concentration (nM):1000
TNK1 = tested on: TNK1
TNK2 = tested on: TNK2
TNNI3K = tested on: TNNI3K
TRKA = tested on: T1, TRKA
T1 construct: gene NTRK1

TRKB = tested on: T2, TRKB
T2 construct: gene NTRK2

TRKC = tested on: T3, TRKC
T3 construct: gene NTRK3

TRPM6 = tested on: TRPM6
TSSK1B = tested on: TSSK1B
TSSK3 = tested on: TSSK3
TTK = tested on: TTK
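Further: KINOMEscan scanMAX binding as percent activity remaining versus control; lower means stronger binding.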

| Structure (SMILES) | Percent Control (TNK1) [%] | Percent Control (TNK2) [%] | Percent Control (TNNI3K) [%] | Percent Control (TRKA) [%] | Percent Control (TRKB) [%] | Percent Control (TRKC) [%] | Percent Control (TRPM6) [%] | Percent Control (TSSK1B) [%] | Percent Control (TSSK3) [%] | Percent Control (TTK) [%] |
| --- | --- | --- | --- | --- | --- | --- | --- | --- | --- | --- |
| Cl.O=C(Nc1ccc(Oc2ccc3[nH]c(NC(=O)c4ccccc4)nc3c2)cc1)Nc1cc(C(F)(F)F)ccc1F [GW709042A] | 66 | 100 | 55 | 27 | 35 | 29 | 100 | 100 | 100 | 87 |
| COc1cc(N2CCN(C(C)C)CC2)ccc1Nc1nc(Nc2ccc(F)cc2C(=O)NC[C@@H](O)CO)c2cc[nH]c2n1 [GSK1392956A] | 18 | 67 | 100 | 86 | 91 | 89 | 82 | 42 | 83 | 4.9 |
| COc1cc2ncnc(Nc3ccc4c(cnn4Cc4ccccc4)c3)c2cc1OC.Cl [GW282449A] | 100 | 77 | 100 | 100 | 100 | 100 | 87 | 100 | 100 | 96 |
| COc1ccc2[nH]c3c4[nH]c5ccc(OC)cc5c4c4c(c3c2c1)C(=O)NC4=O [GW296115X] | 29 | 69 | 90 | 40 | 59 | 47 | 79 | 89 | 89 | 50 |
| O=C1Nc2ccc(C(=O)c3ccco3)cc2C1=Cc1cc(Cl)c(O)c(Cl)c1 [GW406108X] | 79 | 100 | 100 | 33 | 75 | 61 | 95 | 100 | 87 | 30 |
| CC(C)COC(=O)c1ccc2c(c1)/C(=C/Nc1ccc(S(N)(=O)=O)cc1)C(=O)N2 [GW416981X] | 100 | 100 | 100 | 23 | 55 | 59 | 100 | 100 | 100 | 6.3 |
| CC1=C(C(=O)Nc2ccc3[nH]ncc3c2)C(c2ccc3ccccc3c2)CC(=O)N1 (centres unmarked) [GSK270822A] | 68 | 62 | 100 | 66 | 73 | 63 | 82 | 97 | 43 | 92 |
| C/C(Nc1ccc(S(N)(=O)=O)cc1)=C1/C(=O)Nc2ccccc21 [GW335962X] | 100 | 100 | 69 | 7.9 | 25 | 42 | 84 | 100 | 75 | 12 |
| CN1CCN(C(=O)c2ccc(NC(=O)Nc3ccc(N(C)c4ccnc(Nc5ccc(CS(C)(=O)=O)cc5)n4)cc3)cc2)CC1.Cl [GW830263A] | 6.7 | 6.5 | 92 | 7.1 | 11 | 2 | 91 | 96 | 75 | 61 |
| CCS(=O)(=O)c1ccc(OC)c(Nc2ncc(-c3cccc(F)c3)o2)c1 [GW621970X] | 38 | 90 | 66 | 11 | 30 | 48 | 88 | 100 | 100 | 100 |
| COc1ccc2c(-c3ccnc(Nc4cccc(OC(F)(F)F)c4)n3)cnn2n1 [GW810372X] | 100 | 100 | 100 | 55 | 92 | 91 | 92 | 100 | 86 | 94 |
| CC1=C(C(=O)Nc2ccc3[nH]ncc3c2)C(c2ccc(Cl)c(Cl)c2)CC(=O)N1 (centres unmarked) [GSK299115A] | 82 | 79 | 100 | 72 | 97 | 68 | 87 | 93 | 77 | 89 |
| COc1cccc(-n2ncc3c(N/N=C/c4ccncc4)ncnc32)c1 [GW784752X] | 88 | 100 | 51 | 65 | 73 | 85 | 89 | 100 | 90 | 88 |
| Cc1cc(O)cc(C)c1/C=C/c1cncc(C(N)=O)c1 [GW435821X] | 100 | 100 | 67 | 98 | 94 | 100 | 100 | 100 | 100 | 90 |
| NS(=O)(=O)c1ccc(N/N=C2\C(=O)Nc3ccc(C(=O)NCCc4c[nH]cn4)cc32)cc1 [GW300660X] | 100 | 100 | 92 | 20 | 52 | 57 | 100 | 100 | 100 | 11 |
| C[C@@H](Oc1cc(-n2cnc3ccc(OC4CCN(C)CC4)cc32)sc1C(N)=O)c1ccccc1Cl [GSK579289A] | 76 | 86 | 100 | 49 | 82 | 91 | 88 | 71 | 100 | 69 |
| NS(=O)(=O)c1ccc(N/N=C2\C(=O)Nc3ccc(C(=O)NCc4ccncc4)cc32)cc1 [GW300657X] | 100 | 100 | 96 | 7.6 | 21 | 37 | 89 | 100 | 89 | 5.5 |
| Nc1ncnc2occ(-c3ccc(NC(=O)Nc4cc(C(F)(F)F)ccc4F)cc3)c12 [GW770249X] | 85 | 100 | 40 | 3 | 1.6 | 0.1 | 100 | 100 | 84 | 61 |
| NS(=O)(=O)c1ccc(N/N=C2\C(=O)Nc3ccc(Cl)cc32)cc1 [GW280670X] | 100 | 100 | 100 | 43 | 94 | 89 | 100 | 100 | 100 | 40 |
| COC(=O)Nc1nc2ccc(Oc3ccc(NC(=O)Nc4cc(C(F)(F)F)ccc4F)cc3)cc2s1.Cl [GW693917A] | 37 | 95 | 61 | 4.8 | 6.2 | 4.5 | 73 | 92 | 82 | 80 |
